Experimental data as given in PubChem BioAssay (NCATS).
Several values for one entry are separate records, joined by “and”; a condition that tells them apart may be missing. Equal entries are not always repeated. Inconclusive results are not listed. Where a call stands in place of a potency, no number is given. Activity calls are given as the source filed them. The call rests on the fitted dose curve; in most records, active means well fitted curve in the direction sought with a large enough effect; inconclusive means small, poorly fitted or top-dose-only effect, or another doubt; inactive means no such curve, though single readings can be large; an effect the other way counts as inactive or inconclusive.

Experiment: qHTS of pediatric cancer cell lines to identify multiple opportunities for drug repurposing: Primary screen for DAOY cells (AID 1347090); further: nearly all actives have a fitted effect of over 55% in size
Conditions: DAOY medulloblastoma viability, CellTiter-Glo luminescence, 48 h; series mostly up to 46 µM
In short: (§1)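 Cell viability, CellTiter-Glo luminescence; 500-1,000 cells/well, 8- or 11-point titration, 48 h compound exposure at 37 degrees C, 5% CO2. Controls: DMSO neutral, bortezomib 2.3 µM final as positive.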
Potency means the concentration at half of the fitted maximal effect.

Row | SMILES | Potency
1 | O=C(Nc1nc2ccccc2n1CCN1CCOCC1)c1cccc([N+](=O)[O-])c1 | 7.43 µM (active)
2 | CNCc1ccc(-c2[nH]c3cc(F)cc4c3c2CCNC4=O)cc1 | inactive
3 | CN(C)C(=O)c1ccc(S(=O)(=O)c2ccc(NC(=O)[C@@](C)(O)C(F)(F)F)c(Cl)c2)cc1 | 18.7 µM (active)
4 | CNC[C@H](O)c1cccc(O)c1 | inactive
5 | CCc1cncnc1N1CCN(Cc2nc3ccc(C(F)(F)F)cc3[nH]2)CC1 | 18.7 µM (active)
6 | OC(CCN1CCCCC1)(c1ccccc1)C1CC2C=CC1C2 (configuration not stated) | inactive
7 | Cc1cn[nH]c1 | inactive
8 | Cn1cnc2c(F)c(Nc3ccc(Br)cc3Cl)c(C(=O)NOCCO)cc21 | 14.8 µM (active)
9 | COc1ccc(CCN2CCN(CCCc3ccccc3)CC2)cc1OC | inactive
10 | OCCn1cc(-c2cnc3nnn(Cc4ccc5ncccc5c4)c3n2)cn1 | inactive
11 | NC(=O)c1ccc(-c2nc(-c3ccc4c(c3)OCCO4)c(-c3ccccn3)[nH]2)cc1 | inactive
12 | CNC(=O)c1ccc(C)c(-n2c(C)cc(OCc3ccc(F)cc3F)c(Br)c2=O)c1 | inactive
13 | COc1ccc(CC2=NN3C([C@@H](CCc4ccccc4)[C@@H](C)O)=NC(C)C3C(=O)N2)cc1OC (some centres not stated) | inactive
14 | COc1ccc(C2=N[C@H](c3ccc(Cl)cc3)[C@H](c3ccc(Cl)cc3)N2C(=O)N2CCNC(=O)C2)c(OC(C)C)c1 | 23.5 µM (active)
15 | NC(=O)c1cnccn1 | inactive
16 | Nc1nc2ccc(OC(F)(F)F)cc2s1 | inactive
17 | CC(C)(N)C(=O)N[C@H](COCc1ccccc1)C(=O)N1CCC2(CC1)CN(S(C)(=O)=O)c1ccccc12 | inactive
18 | Cc1cc2c(C(C)C)c(O)c(O)c(C=O)c2c(O)c1-c1c(C)cc2c(C(C)C)c(O)c(O)c(C=O)c2c1O | 21.1 µM (active) and 14.8 µM (active)
19 | CCCS(=O)(=O)Nc1ccc(F)c(C(=O)c2c[nH]c3ncc(-c4ccc(Cl)cc4)cc23)c1F | 18.7 µM (active)
20 | C1COC(NC(C2CC2)C2CC2)=N1 | inactive
21 | CCC(C)(C)C(=O)O[C@H]1C[C@@H](C)C=C2C=C[C@H](C)[C@H](CC[C@@H]3C[C@@H](O)CC(=O)O3)[C@H]21 | 6.68 µM (active) and 5.9 µM (active)
22 | Clc1cccc(Cl)c1NC1=NCCN1 | inactive
23 | Cc1ccnc(NS(=O)(=O)c2ccc(NC(=O)Nc3ccc(S(=O)(=O)Nc4nccc(C)n4)cc3)cc2)n1 | inactive
24 | Cc1ccccc1C(OCCN(C)C)c1ccccc1 (configuration not stated) | inactive

Experiment: qHTS of pediatric cancer cell lines to identify multiple opportunities for drug repurposing: Primary screen for SJ-GBM2 cells (AID 1347091)
Conditions: SJ-GBM2 viability, CellTiter-Glo luminescence, 48 h; series mostly up to 46 µM
In short: as §1

Row | SMILES | Potency
25 | O=C(Nc1nc2ccccc2n1CCN1CCOCC1)c1cccc([N+](=O)[O-])c1 | 14.8 µM (active)
26 | CNCc1ccc(-c2[nH]c3cc(F)cc4c3c2CCNC4=O)cc1 | inactive
27 | CN(C)C(=O)c1ccc(S(=O)(=O)c2ccc(NC(=O)[C@@](C)(O)C(F)(F)F)c(Cl)c2)cc1 | inactive
28 | CNC[C@H](O)c1cccc(O)c1 | inactive
29 | Cc1ccc(-n2nc(C(C)(C)C)cc2NC(=O)Nc2ccc(OCCN3CCOCC3)c3ccccc23)cc1 | inactive
30 | CCc1cncnc1N1CCN(Cc2nc3ccc(C(F)(F)F)cc3[nH]2)CC1 | inactive
31 | OC(CCN1CCCCC1)(c1ccccc1)C1CC2C=CC1C2 (configuration not stated) | inactive
32 | Cc1cn[nH]c1 | inactive
33 | Cn1cnc2c(F)c(Nc3ccc(Br)cc3Cl)c(C(=O)NOCCO)cc21 | inactive
34 | COc1ccc(CCN2CCN(CCCc3ccccc3)CC2)cc1OC | inactive
35 | OCCn1cc(-c2cnc3nnn(Cc4ccc5ncccc5c4)c3n2)cn1 | 0.0059 µM (active)
36 | NC(=O)c1ccc(-c2nc(-c3ccc4c(c3)OCCO4)c(-c3ccccn3)[nH]2)cc1 | inactive
37 | COc1cc(Nc2ncc3c(n2)-c2ccc(Cl)cc2C(c2c(F)cccc2OC)=NC3)ccc1C(=O)O | 0.0209 µM (active)
38 | CNC(=O)c1ccc(C)c(-n2c(C)cc(OCc3ccc(F)cc3F)c(Br)c2=O)c1 | inactive
39 | COc1ccc(CC2=NN3C([C@@H](CCc4ccccc4)[C@@H](C)O)=NC(C)C3C(=O)N2)cc1OC (some centres not stated) | inactive
40 | COc1ccc(C2=N[C@H](c3ccc(Cl)cc3)[C@H](c3ccc(Cl)cc3)N2C(=O)N2CCNC(=O)C2)c(OC(C)C)c1 | 14.8 µM (active)
41 | NC(=O)c1cnccn1 | inactive
42 | Nc1nc2ccc(OC(F)(F)F)cc2s1 | 21.1 µM (active)
43 | Cc1cc2c(C(C)C)c(O)c(O)c(C=O)c2c(O)c1-c1c(C)cc2c(C(C)C)c(O)c(O)c(C=O)c2c1O | 4.22 µM (active) and 3.72 µM (active)
44 | CCCS(=O)(=O)Nc1ccc(F)c(C(=O)c2c[nH]c3ncc(-c4ccc(Cl)cc4)cc23)c1F | 18.7 µM (active)
45 | C1COC(NC(C2CC2)C2CC2)=N1 | inactive
46 | CCC(C)(C)C(=O)O[C@H]1C[C@@H](C)C=C2C=C[C@H](C)[C@H](CC[C@@H]3C[C@@H](O)CC(=O)O3)[C@H]21 | 3.35 µM (active) and 14.8 µM (active)
47 | OCCC#Cc1nc(-c2ccc(F)cc2)c(-c2ccncc2)n1CCCc1ccccc1 | 23.5 µM (active)
48 | Clc1cccc(Cl)c1NC1=NCCN1 | inactive
49 | N#CC[C@H](C1CCCC1)n1cc(-c2ncnc3[nH]ccc23)cn1 | inactive
50 | Cc1ccnc(NS(=O)(=O)c2ccc(NC(=O)Nc3ccc(S(=O)(=O)Nc4nccc(C)n4)cc3)cc2)n1 | 16.6 µM (active)
51 | NC(N)=NC(=O)c1nc(Cl)c(N)nc1N | inactive
52 | Cc1ccccc1C(OCCN(C)C)c1ccccc1 (configuration not stated) | inactive
